We go through 29 molecules from PubChem BioAssay.

Structures are written as SMILES.

For test [1], the target named is Tumor necrosis factor receptor superfamily member 10B (Homo sapiens) (UniProt O14763). The experiment in a line: viability loss of caspase-8 NB7 cells with TRAIL – with/without TRAIL, luminescence panel, confirmation (AID 651596). Conditions: NB7 neuroblastoma + caspase-8, TRAIL sensitization, NB7 Caspase-8, with TRAIL, mean of runs, at 10 µM, stronger effect = higher value.

Experiment in test [2]: as above
Conditions: NB7 neuroblastoma + caspase-8, without TRAIL, NB7 Caspase-8, without TRAIL, mean of runs, at 10 µM.

Chain of Tumor necrosis factor receptor superfamily member 10B (Homo sapiens) (O14763 whole entry, looked up): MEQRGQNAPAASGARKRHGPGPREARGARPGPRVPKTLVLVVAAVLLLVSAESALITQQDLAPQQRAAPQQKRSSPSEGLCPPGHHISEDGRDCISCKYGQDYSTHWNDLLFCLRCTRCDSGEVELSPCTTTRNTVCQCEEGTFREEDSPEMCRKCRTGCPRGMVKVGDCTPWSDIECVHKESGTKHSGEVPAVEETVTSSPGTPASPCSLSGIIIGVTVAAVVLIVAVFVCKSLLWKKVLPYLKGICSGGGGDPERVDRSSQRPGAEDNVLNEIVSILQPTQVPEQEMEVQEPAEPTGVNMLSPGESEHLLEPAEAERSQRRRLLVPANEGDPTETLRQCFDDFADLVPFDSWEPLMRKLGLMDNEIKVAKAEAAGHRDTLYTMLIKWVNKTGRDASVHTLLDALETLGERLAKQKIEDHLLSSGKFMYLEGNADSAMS

Take `Cc1ccc(C(=O)/C=C/Nc2ccccn2)cc1`: the activity in test [1] came to 86.9%; in test [2], 79.8%.

With `COc1ccc(OC)c(Nc2nc(N)nc(CCl)n2)c1`, the values for the activity in test [1] and in test [2] were 99% and 97.5%, respectively.

Take `O=C(NOCc1ccccc1)c1ccc(Cl)cc1Cl`: the activity in test [1] turned out to be 62.6%; in test [2] it was 55.5%.

For the molecule `COc1cc(C2CC(c3cccs3)=NN2C(=O)CCl)ccc1OC(F)F` (stereo not drawn), the activity in test [1] and in test [2] was 99.5% throughout.

Turning to `C#Cc1ccc([C@@H]2C=C(C(=O)Nc3ccccc3)O[C@H](OCC)[C@H]2CCCO)cc1`, the activity stood at 90.8% in test [1] and 91.5% in test [2].

Regarding `CC1CCN(S(=O)(=O)c2ccc3c(c2)C(=NO)c2cc(S(=O)(=O)N4CCC(C)CC4)ccc2-3)CC1`, the activity in test [1] was found to be 98.2%; in test [2], 99%.

For `COc1ccc(NC(=O)c2cc(-c3ccncc3)nc3ccc(Br)cc23)cc1OC`, the activity in test [1] turned out to be 4.8%; in test [2], 51.5%.

In the case of `CCOc1ccc(CN(C)C(=O)[C@H](Cc2ccccc2)NC(=O)OCc2ccccc2)cc1OC`, the activity in test [1] was -12.3%; in test [2], 1.82%.

As to `O=C(Nc1nc(-c2nc3ccccc3s2)cs1)C1CC1`, the activity is 59% in test [1] and 69.9% in test [2].

On to `Cc1c(Cl)cccc1Nc1nc(N)nc(CSc2ncccn2)n1`, for which the activity was 91.8% in test [1] and 92.3% in test [2].

Regarding `CC(C)(C)OC(=O)NCCCC[C@H](NC(=O)c1[nH]cnc1C(=O)Nc1ccccc1)C(=O)OC(C)(C)C`, the activity was 74.2% in test [1] and 58.6% in test [2].

For the molecule `CCN(CC)CCn1c2c(c(SCC(=O)Nc3nc4ccc(C)cc4s3)nc1=O)CCC2`, the activity worked out at 28% in test [1] and 21.6% in test [2].

Take `N/C(=N\OC(=O)c1ccc([N+](=O)[O-])cc1Cl)c1ccccn1`: the activity came out at 90.2% in test [1] and 87.3% in test [2].

For the molecule `O=C(N/N=C/c1cccnc1)c1ccc2c(c1)OCCO2`, the results for the activity in test [1] and in test [2] were 76.2% and 67%, respectively.

As for `Cc1cc(C)cc(N2C(N)=NC(N)=NC2c2ccccc2F)c1` (stereo not drawn), the activity in test [1] is 51.1%; in test [2] it was 72.4%.

For `C#CCN(C[C@@H]1[C@@H](OC(=O)NCc2ccccc2F)[C@@H](OC(=O)NCc2ccccc2F)Cn2c(=O)ccc(=O)n21)S(=O)(=O)c1ccc(C)cc1`, the figures for the activity in test [1] and in test [2] were 95% and 93.6%, respectively.

`Cc1ccccc1C(=O)O/N=C(\N)c1cccc([N+](=O)[O-])c1`: the activity in test [1] came out at 80.9%; in test [2] it was 79.9%.

Turning to `O=C(CCl)N1CCN(S(=O)(=O)c2ccc3c(c2)CCC3)CC1`, the activity in test [1] worked out at 97.7%; in test [2], 97.1%.

Turning to `CN(C)CCCN(C(=O)c1cc2cc([N+](=O)[O-])ccc2s1)c1nc2cc3c(cc2s1)OCCO3`, the activity in test [1] was found to be 92.2%; in test [2], 83%.

Regarding `CS(=O)(=O)Nc1cccc(NC(=O)C2Cc3c(-c4ccco4)ccnc3O2)c1` (stereo not drawn), the activity in test [1] was determined as 35.7%; in test [2], 27.8%.

For the molecule `CCc1ccc(OCc2nc(-c3ccccn3)no2)c(Br)c1`, the figures for the activity in test [1] and in test [2] were 50% and 46.4%, respectively.

For `c1ccc(-c2cc3cc4c(cc3cn2)OCO4)cc1`, the figures for the activity in test [1] and in test [2] were 43.8% and 29%, respectively.

As for `COc1cc(/C=C2\Oc3ccc(C#Cc4ccc(O)cc4)cc3C2=O)cc(OC)c1`, the figures for the activity in test [1] and in test [2] were 80.5% and 83.2%, respectively.

On to `CCCC(=O)N1CCN(c2ccc(NC(=O)c3cc4ccccc4o3)cc2Cl)CC1`, for which the values for the activity in test [1] and in test [2] were 83% and 58.6%, respectively.

`Cc1ccc(CNc2nc3ccccc3n2C)cc1`: the activity in test [1] turned out to be 59.8%; in test [2] it was 53.8%.

On to `CCOc1cc(/C=N\NC(=O)c2ccc(NC(=O)C(C)(C)C)cc2)ccc1OC(=O)c1cccc(C)c1`, for which the activity in test [1] is 73.5%; in test [2], 47.2%.

With `O=C(CSc1nnc(-c2ccccc2)o1)Nc1ccccc1F`, the figures for the activity in test [1] and in test [2] were 55.1% and 43.5%, respectively.

On to `COc1ccc(C(=O)NC(=O)Nc2cc(C)ccn2)cc1`, for which the values for the activity in test [1] and in test [2] were 95.3% and 95.4%, respectively.

As to `O=C(Nc1nc2c(s1)CCCC2)c1ccc(Br)o1`, the values for the activity in test [1] and in test [2] were 73.7% and 88.6%, respectively.
